Bioassay records deposited in PubChem BioAssay by several laboratories.
mHtt clearance: compounds clearing mutant huntingtin protein; HeLa Exon1htt(103Q)mCFP, aggregate imaging; zero = plate's median compound well; inhibition, % at 1.5 µM; 47,000 compounds, 0.42% hits;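 active means inhibition of aggregate fluorescence above about 70%, also judged a hit by eye on the cell image, limit read from the data, passing the limit was not always enough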;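 further: cells exposed to compound for three days before fixation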
M1 agonist: agonists of M1 muscarinic receptor; CHO-M1 cells, Fluo-4 calcium fluorescence, agonist mode; hits give high values; B-score at 10 µM; 64,000 compounds, 3% hits; AID 626;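 active means fluorescence rise, raw or as B-score row- and column-corrected plate score, outside the 99.7% band of its plate's samples, either direction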
D1 allo mod: allosteric modulators of human D1 dopamine receptor. 58,000 compounds, 5.9% hits. B-score at 10 µM. HEK293 D1, CRE-luciferase, dopamine EC30 potentiation; actives deviate in either direction. P21728;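 active means luminescence count or its row- and column-corrected plate score outside the 99.7% band of the plate's sample wells, on either side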
M1 antag: antagonists of rat M1 muscarinic receptor; P08482; B-score at 10 µM; 64,000 compounds, 3.4% hits; CHO-M1 cells, Fluo-4 calcium, ACh EC80 antagonist mode; hits give low values;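 active means calcium fluorescence response, raw or row-and-column corrected B-score, differing from the plate sample mean either way at a set confidence level, mostly lower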
Target sequence (P08482 whole entry, looked up): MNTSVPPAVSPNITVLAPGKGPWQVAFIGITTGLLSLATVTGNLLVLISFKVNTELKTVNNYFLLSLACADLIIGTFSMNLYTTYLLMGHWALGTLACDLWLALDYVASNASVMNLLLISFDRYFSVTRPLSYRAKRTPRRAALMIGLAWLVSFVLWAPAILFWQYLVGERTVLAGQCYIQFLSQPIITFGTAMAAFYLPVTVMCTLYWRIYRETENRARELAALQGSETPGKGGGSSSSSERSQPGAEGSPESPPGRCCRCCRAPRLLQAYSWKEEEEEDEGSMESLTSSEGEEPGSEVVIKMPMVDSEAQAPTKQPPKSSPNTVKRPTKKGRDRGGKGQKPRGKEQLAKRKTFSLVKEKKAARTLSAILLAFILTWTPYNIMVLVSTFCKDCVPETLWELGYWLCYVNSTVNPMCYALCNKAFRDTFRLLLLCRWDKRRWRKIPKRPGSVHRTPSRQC
D1 PAM confirm: D1 receptor (human) allosteric modulation, confirmed. luminescence at 10 µM. 2,200 compounds, 88% hits. shares compounds with D1 allo mod. HEK293 D1 CRE-luciferase, dopamine EC30 potentiation; hits give high values. AID 642;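 active means luminescence in either of two replicates above the same-plate mean plus 3 SD of the low-dose dopamine control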
D1 no dopamine: activates D1 CRE-luciferase signal without dopamine present | shares compounds with D1 allo mod | HEK293 D1 CRE-luciferase, luminescence, no dopamine; hits give high values | luminescence at 10 µM | 1,900 compounds, 0.8% hits; in the data active means luminescence above about 3900
Isoprot counter: isoproterenol response counter-screen activity for D1 modulators | 2,200 compounds, 63% hits | luminescence at 10 µM | shares compounds with D1 allo mod | HEK293 D1 CRE-luciferase, isoproterenol EC30 counter-screen; hits give high values;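 active means luminescence in either replicate above plate mean of wells with a partly effective reference agonist dose plus 3 SD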;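 further: isoproterenol raises cAMP through native beta-adrenoceptor Gs so signal bypasses D1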
Large screens that a line does not name were inactive (follow-up assays come after a bar, where shown). Shown are actives, neighbours in structure and some others; about 9.1% of the full set was active somewhere.

COc1ccc(-c2cc3nc(C4CCN(C(=O)OC(C)(C)C)CC4)c(C(=O)O)cn3n2)cc1	D1 allo mod 9.2 | D1 PAM confirm 14492 | D1 no dopamine inactive | Isoprot counter 4680
C=CCc1ccccc1OCCn1ccnc1	D1 allo mod 4.2 | D1 PAM confirm 15712 | D1 no dopamine inactive | Isoprot counter inactive
Cc1cc(C)nc(SCC(=O)Nc2ncc3c(n2)CC(C)(C)CC3=O)n1	D1 allo mod 5.3 | D1 PAM confirm 7004 | D1 no dopamine inactive | Isoprot counter inactive
Cc1ccc(-n2c(=O)[nH]c3c(C(N)=O)nc(CC(C)C)nc32)cc1	D1 allo mod 7.76 (no result: mHtt clearance) | D1 PAM confirm 20900 | D1 no dopamine inactive | Isoprot counter 4032
Cc1c(NS(=O)(=O)CC23CCC(CC2=O)C3(C)C)c(=O)n(-c2ccccc2)n1C (configuration not stated)	D1 allo mod 3.3 | D1 PAM confirm inactive | D1 no dopamine inactive | Isoprot counter inactive
CCN=C(Nc1ccc2c(c1)OCO2)SC1CC(=O)N(c2ccccc2F)C1=O (configuration not stated)	D1 allo mod 6.4 | D1 PAM confirm 12104 | D1 no dopamine inactive | Isoprot counter 3376
Cc1cc(C(=O)Nc2ccc(S(=O)(=O)Nc3onc(C)c3C)cc2)c(C)o1	D1 allo mod 2.9 (no result: mHtt clearance) | D1 PAM confirm 8272 | D1 no dopamine inactive | Isoprot counter 2872
O=C1CC(c2ccc3c(c2)OCO3)c2cc3c(cc2N1)OCCO3 (configuration not stated)	D1 allo mod 11 | D1 PAM confirm 11940 | D1 no dopamine inactive | Isoprot counter 4100
O=c1[nH]c2ccc(Cl)cc2c(=O)n1Cc1ccco1	none (no result: M1 agonist, D1 allo mod, M1 antag)
COc1cc2c(cc1OC)CN(C(=O)c1cccs1)CC2	D1 allo mod 5.1 | D1 PAM confirm 8784 | D1 no dopamine inactive | Isoprot counter 4064
Fc1ccc(-c2csc3nnc(SCc4cccnc4)n23)cc1	D1 allo mod 17.3 | D1 PAM confirm 26500 | D1 no dopamine inactive | Isoprot counter 7444
CC(C)Sc1nc2c(c(=O)n1-c1ccc(F)cc1)SCC2	D1 allo mod 11 (no result: mHtt clearance) | D1 PAM confirm 23632 | D1 no dopamine inactive | Isoprot counter 4124
COc1ccc(CCNC(=O)c2ccc(=O)[nH]n2)cc1OC	none (no result: mHtt clearance, D1 allo mod)
c1ccc(C2=Nn3c(nnc3-c3cccnc3)SC2)cc1	D1 allo mod 4.89 | D1 PAM confirm 11260 | D1 no dopamine inactive | Isoprot counter inactive
Nn1c(SCC(=O)Nc2ccccc2)nnc1-c1cccnc1	none
N#Cc1c(N2CCN(C(=O)c3ccco3)CC2)nc(-c2ccccc2)c2c1CCCC2	D1 allo mod 2.8 (no result: mHtt clearance) | D1 PAM confirm 13716 | D1 no dopamine inactive | Isoprot counter 4224
c1ccc(-c2nc[nH]c2-c2ccccc2)cc1	D1 allo mod 4.9 (no result: mHtt clearance) | D1 PAM confirm 13428 | D1 no dopamine inactive | Isoprot counter inactive
Cc1cccc2cc(CN(CC3CCCO3)C(=O)c3cccnc3)c3nnnn3c12 (configuration not stated)	D1 allo mod 5.5 | D1 PAM confirm 15420 | Isoprot counter 4484
CCn1c(COc2ccccc2C)nnc1SCC(=O)CC(=O)Nc1ccccc1OC	none (no result: mHtt clearance)
Cc1cc(=O)oc2c1ccc1oc(/C(=N/O)c3ccccc3)c(C)c12	D1 allo mod 5.2 | D1 PAM confirm 7656 | D1 no dopamine inactive | Isoprot counter 3600
CSCCC(NC(=O)c1ccccc1)C(=O)NCc1ccco1 (configuration not stated)	none (no result: mHtt clearance)
COCCCNc1oc(-c2ccccc2F)nc1C#N	D1 allo mod 5.8 | D1 PAM confirm 11980 | D1 no dopamine inactive | Isoprot counter 3472
COc1ccc(CCNS(=O)(=O)c2ccc3c(c2)OCCO3)cc1OC	D1 allo mod 5.17 | D1 PAM confirm 11256 | D1 no dopamine inactive | Isoprot counter inactive
COc1nc(NCc2ccco2)nc(N2CCC(C)CC2)n1	D1 allo mod 10 (no result: mHtt clearance) | D1 PAM confirm 15736 | D1 no dopamine inactive | Isoprot counter 4404
COCc1cc(C)nc(N2CCOCC2)c1C#N	none (no result: mHtt clearance, D1 allo mod)
CC(C)Cc1nc(N2CCN(C(=O)C(C)C)CC2)c(C#N)c2c1CCC2	D1 allo mod 4.5 (no result: mHtt clearance) | D1 PAM confirm 7400 | D1 no dopamine inactive | Isoprot counter inactive
O=C(Nc1ccccc1F)c1ccc(S(=O)(=O)NCC2CCCO2)cc1 (configuration not stated)	none
Cc1ccc(NC(=O)C(C)Sc2nnc(-c3cccnc3)n2-c2ccccc2)cc1 (configuration not stated)	none (no result: M1 agonist, D1 allo mod, M1 antag)
Cc1ccc(Cn2nnc3c(=O)n(CC(=O)OCc4ccccc4)cnc32)cc1	none (no result: mHtt clearance)
Cn1cccc1C1NC(=O)c2c(sc3c2CCC(C(C)(C)C)C3)N1 (configuration not stated)	D1 allo mod 3 | D1 PAM confirm 7568 | D1 no dopamine inactive | Isoprot counter inactive
O=C(Cn1nc(C(F)(F)F)c2c1CCC2)NCc1ccc(Cl)cc1	none (no result: M1 agonist, D1 allo mod, M1 antag)
COc1ccccc1Oc1ccc2c(c1)C(=O)N(c1ccc(O)cc1)C2=O	none (no result: mHtt clearance)
c1ccc(Cc2nnc3sc(-c4cccs4)nn23)cc1	D1 allo mod 10.8 | D1 PAM confirm 20672 | D1 no dopamine inactive | Isoprot counter 4516
N=c1cc(C2(O)CCCCC2)n2c(nc3ccccc32)s1	none
O=C(c1ccc(Br)s1)N1CCN(C/C=C/c2ccccc2)CC1	none (no result: M1 agonist, D1 allo mod, M1 antag)
Cn1c(=O)c(C(=O)NC2CCCCCCC2)c(O)c2ccccc21	none (no result: mHtt clearance)
COc1ccc(CCN(Cc2cc3cc(C)ccc3[nH]c2=O)C(=O)N2CCCC2)cc1OC	D1 allo mod 9.1 (no result: mHtt clearance) | D1 PAM confirm 13088 | D1 no dopamine inactive | Isoprot counter 3456
CC1(C)Cc2c(sc3c2c(=N)n(Cc2ccco2)c(=O)n3Cc2ccc(F)cc2)CO1	D1 allo mod 23 (no result: mHtt clearance) | D1 PAM confirm 17584 | D1 no dopamine inactive | Isoprot counter 9976
CC(C)(C)CC(=O)Nc1nnc(C(F)(F)F)s1	none (no result: M1 agonist, D1 allo mod, M1 antag)
CN(c1ccccc1)C(c1ccc(F)cc1)c1nnnn1C1CCCC1 (configuration not stated)	none (no result: mHtt clearance)
CCN(CC)c1ccc(NC(=O)COc2ccc(C)cc2)cc1	none
COc1ccc(N2CCN(C(=O)C3CCCN(S(=O)(=O)c4cccc5cccnc45)C3)CC2)cc1 (configuration not stated)	none
COc1cccc(C2C(C(=O)c3cccs3)=C(O)C(=O)N2CCN(C)C)c1OC (configuration not stated)	D1 allo mod 2.5 | D1 PAM confirm inactive | Isoprot counter inactive
COc1nc(OC)nc(N2CCC(C(=O)NCc3ccco3)CC2)n1	none (no result: mHtt clearance)
Cn1cnc2c1c(=O)n(Cc1ccc(F)cc1Cl)c(=O)n2C	D1 allo mod 4 | D1 PAM confirm 6528 | D1 no dopamine inactive | Isoprot counter inactive
C/C(Cl)=C/Cn1c(SC(C)C)nc2c1c(=O)[nH]c(=O)n2C	D1 allo mod 32 | D1 PAM confirm 17228 | D1 no dopamine inactive | Isoprot counter 8272
O=C(c1ccco1)N1CCN(c2nc(C3CC3)nc3sc4c(c23)CCCC4)CC1	D1 allo mod 6.9 (no result: mHtt clearance) | D1 PAM confirm 15256 | D1 no dopamine inactive | Isoprot counter inactive
CCOC(=O)N1CCN(Cc2nc(N)nc(Nc3ccc(Oc4ccccc4)cc3)n2)CC1	D1 allo mod 3.5 (no result: M1 agonist, M1 antag) | D1 PAM confirm 12388 | D1 no dopamine inactive | Isoprot counter 3732
